Data reported in PubChem BioAssay (NCI).
About 79,000 compounds went through this panel and 15% of them were active in at least one assay; those are over-represented in the sample as a whole. A number with no mark means an inactive call. Active and inactive are the calls of the source. Cut-off read from the data, not from the text of the source: active = growth inhibition above about 70%; inactive = the rest.

Tests used:
[1] = NCI Yeast Anticancer Drug Screen. Data for the rad50 strain (AID 155);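 note: 0% = growth of vehicle-only cultures of the same strain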; settings: S. cerevisiae rad50 strain growth inhibition; at 50.0 µM; hits give high values
How it was run: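 Vehicle-treated cultures provide the reference for the growth inhibition reported for compound-exposed, repair-deficient yeast.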

[2] = NCI Yeast Anticancer Drug Screen. Data for the mec2-1 strain (AID 157); settings: S. cerevisiae mec2-1 strain, at 50.0 µM, hits give high values
How it was run: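 Yeast mec2-1 mutant treated with compound. Readout: growth inhibition vs vehicle controls.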

[3] = NCI Yeast Anticancer Drug Screen. Data for the sgs1 mgt1 strain (AID 161);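 note: 0% = growth of cultures given vehicle only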; settings: S. cerevisiae sgs1 mgt1 strain, at 50.0 µM, hits give high values
How it was run: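 Inhibition of yeast growth, normalised to vehicle-treated controls, is reported for a strain bearing genetic alterations in DNA damage repair.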

[4] = NCI Yeast Anticancer Drug Screen. Data for the cln2 rad14 strain (AID 165);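 note: 0% = growth equal to vehicle treated cultures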; settings: S. cerevisiae cln2 rad14 strain, at 50.0 µM, hits give high values
How it was run: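 cln2 rad14 yeast strain; compound exposure; growth inhibition read vs vehicle controls.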

[5] = NCI Yeast Anticancer Drug Screen. Data for the bub3 strain (AID 167); settings: S. cerevisiae bub3 mutant strain, at 50.0 µM, hits give high values
How it was run: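 Mutant yeast screening strain plus compound; vehicle-treated cultures serve as the 0% inhibition reference.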

[6] = NCI Yeast Anticancer Drug Screen. Data for the mlh1 rad18 strain (AID 175); settings: S. cerevisiae mlh1 rad18 strain growth inhibition; at 50.0 µM; hits give high values
How it was run: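 Yeast w/ defined DNA-repair lesions; compound exposure; growth vs vehicle controls → % inhibition.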

Row | SMILES | growth inhibition [1] | growth inhibition [2] [%] | growth inhibition [3] [%] | growth inhibition [4] [%] | growth inhibition [5] [%] | growth inhibition [6] [%]
1 | CCOP(=O)(NC(c1ccccc1)c1ccccc1)OCC | 21.9% | -15.2 | 30.6 | 5.55 | 25.1 | 28.8
2 | O=c1cc(Cl)nc2ccccn12 | 18.6% | -1.1 | -11 | -52.3 | -3.85 | 4.5
3 | COc1ccc(/C=C\C(=O)/C=C/c2ccc(OC)cc2)cc1 | -11.9% | 7.05 | 1.5 | -14.4 | -3.35 | 0
4 | CC(C)(C)[Si](C)(C)OCC1OC(n2cnc3c(N)ncnc32)CC1OS(C)(=O)=O (centres undefined) | -17% | -21.6 | 0.75 | -3.15 | 5.3 | 0.5
5 | Cc1ccc2[nH]c3ccccc3c2c1 | 26.1% | 14.6 | 22.9 | -14.8 | 15 | 31.1
6 | O=C(N/N=C\c1ccc(Cl)cc1Cl)c1ccncc1 | 1% | 6.85 | 5.15 | 19.2 | -7 | 3.5
7 | CC(c1ccccc1)N1C(=O)CSC1=S (centres undefined) | 37.1% | 30.5 | 22.8 | 35.8 | 53.6 | 52.1
8 | Cc1cc(C(=O)NN)c(C#N)c(=O)[nH]1 | 2.2% | -5.55 | -2.15 | -17.5 | 2.6 | -0.5
9 | CN1CCCN(C(c2ccccc2)c2ccc(Br)cc2)CC1 (centres undefined) | 40% | 1.95 | 19.8 | 24.1 | 30.9 | 46
10 | CN(C)c1ccc2nc3ccc(=[N+](C)C)cc-3oc2c1 | -27.8% | -12.4 | -27.7 | -250 | 6.1 | -12
11 | C1=NCCc2ccccc21 | 0.55% | 3 | -8.25 | -19.9 | 2.05 | 15.2
12 | CC1=CC(=Nc2ccc(N(C)C)cc2)C=C(C)C1=O | -14.5% | -21.1 | -5.1 | -38.1 | 20.2 | -12.4
13 | CNc1ccccc1C(N)=O | -21.5% | -28.6 | -10.3 | 11.7 | -7.85 | -6.5
14 | COc1cccc(C(=O)O)c1OC | 11.2% | 14.4 | 6.55 | 3.75 | -5.35 | 0
15 | COc1ccc(-c2csc(NC(=O)Nc3nc(-c4ccc(OC)cc4)cs3)n2)cc1 | 4.25% | -0.95 | 0.7 | -8.35 | 7.7 | 1.4
16 | CN(C(=S)S(=O)(=O)C12CC3CC(CC(C3)C1)C2)c1ccccc1 | 28.8% | 4.7 | 4.35 | -11.5 | 17.5 | -24.9
17 | CC(=O)OCC1OC(n2cnc3c(=S)nc(N)[nH]c32)C(OC(C)=O)C1OC(C)=O (centres undefined) | 73% (active) | 42 | 48.5 | -12.4 | 11.1 | 24.6
18 | CCCCc1ccc2nc(NC(=O)OC)[nH]c2c1 | -4.25% | 21.5 | 13.6 | 28.8 | 21.5 | 11.1
19 | Cc1ccc(/C=N/NC(N)=S)s1 | 24.9% | 1.9 | 49.1 | -41.5 | -12.8 | 48.5
20 | C=C1C(=O)C2CCC1C2 (centres undefined) | 32.4% | -24.6 | 23.8 | -3.2 | 7.8 | 8.25
21 | C=CCNC(=S)N/C=C(/C(=O)c1ccccc1)c1ccccc1 | -53.6% | -23.8 | -45.2 | -31.5 | -20.4 | -53.6
22 | Nc1nc(Cl)cc(Cl)n1 | 6.65% | 3.15 | 0 | 5.05 | 2.85 | 3.25

Row | SMILES | growth inhibition [1] | growth inhibition [2] [%] | growth inhibition [3] [%] | growth inhibition [4] [%] | growth inhibition [5] [%] | growth inhibition [6] [%]
23 | N#C/C(=C\NC(=S)N=Nc1c(O)[nH]c2ccccc12)c1nc2ccccc2s1 | 10.1% | 2.3 | 29.1 | -10.1 | 17.9 | 14.5
24 | CCOC(=O)c1cc(Cl)c(O)c(Cl)c1 | 4.5% | -14 | 1.4 | 11.7 | 3.25 | 13.9
25 | N#Cc1ccc2nc[nH]c2c1 | 18.7% | -6.75 | -13 | 19.4 | -15.4 | 17.9
26 | CCOC(=N)CC(=O)Nc1cccc(C)c1Cl | -2.85% | -14.1 | -11.4 | 18.6 | 8.5 | -3.3
27 | CC(C)c1ncc([N+](=O)[O-])n1C | -13.2% | 2.9 | -16.6 | -30.1 | 6.15 | 8.75
28 | CN(C)c1ccc(/C=C/C(=O)c2ccc(NC(N)=O)cc2)cc1 | -8.35% | 1.9 | -4.5 | -51.6 | -18 | -8
29 | Clc1ccc(-c2noc(/C=C\c3ccccc3)n2)cc1 | 12.7% | -20.1 | 4.8 | 12.1 | 8.7 | 7.45
30 | O=S(=O)(O)c1cccnc1 | 12.4% | 6 | 10.7 | -11.6 | -2.25 | 15.8
31 | CCCCCCCCNC(=O)C(C)C | -13.9% | 30.1 | -2.15 | -42.1 | -18.6 | -11.9
32 | O=C1C=Cc2ccccc2/C1=C/c1[nH]c(=O)[nH]c1O | -21.1% | -1.35 | -9.7 | 3.2 | -3 | -5.3
33 | CCOC(=O)/C(C#N)=C\c1c[nH]c2ccccc12 | 54.5% | 23.9 | 46.3 | -1.2 | 57.7 | 59.2
34 | CC(=O)O[C@H]1CC[C@]2(C)C3=C(C(=O)C[C@H]2C1(C)C)[C@]1(C)CC[C@H]([C@H](C)CCC(=O)O)[C@@]1(C)CC3=O | 42.8% | -8.05 | 33.2 | 3.5 | 2.05 | 0.4
35 | CC(=O)N(C(C)=O)c1ccc(C)cc1 | -13.7% | -18.9 | -14.7 | -9.75 | -11.2 | -13.9
36 | N#Cc1ccc(OC(=O)Nc2cc(Cl)cc(Cl)c2)cc1 | -6.5% | -21.9 | -3.65 | 12.9 | -4 | -3.55
37 | O=[N+]([O-])c1c(Cl)ncnc1Cl | -52.5% | -47.8 | -56.8 | -13.4 | -48.1 | -16.2
38 | CC(=O)c1cccc(N(C)S(=O)(=O)c2ccc(C)cc2)c1 | 47.6% | 7.1 | 21.8 | -31.2 | 45.1 | 37.9
39 | O=C(Oc1ccccc1Cl)c1ccc(Cl)cc1Cl | 2.2% | 33.4 | 24.9 | -49.4 | 43.2 | 48.3
40 | CCCCCCCCCCCCCCCCOc1ccccc1NC(=O)CC(C)=O | -8.7% | -18.9 | -9.1 | -5.85 | -5.3 | -3.95
41 | Cc1nc(C)c(C(=O)O)cc1C(=O)O | -8.9% | -17.8 | 9.15 | 2.85 | 21.4 | 4
42 | CCN(CC)CCOC(=O)Nc1c(C(C)C)cccc1C(C)C | -2.7% | -24.3 | 14.3 | 15.4 | 13 | 2.15
43 | Cc1cc(CC(=O)NCCO)n(CCO)c(=O)c1 | -7.85% | -21.5 | 6.55 | 6.25 | -2.7 | -2.9
44 | O=C(c1cccc(C(=O)c2ccc3c4c(cccc24)C(=O)N(c2ccccc2)C3=O)c1)c1ccc2c3c(cccc13)C(=O)N(c1ccccc1)C2=O | -35.5% | -36.8 | -23.1 | 12.1 | -25.4 | -20.8
